# In the supplement of paper PMC7695840:
# Structures can show the parent of a compound that is named as a salt.
# Assays:
# [1] = tested on: Staphylococcus aureus MW2 delta-mecA (mecA-); experiment: normalized GFP fluorescence (growth of mecA- strain) (fraction of control range); higher = more growth of mecA- strain; conditions: compound concentration: 150 uM; cefoxitin: subinhibitory; fluorescent label: GFP
# Outline: (§1)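 S. aureus MW2 cells, pre-induced, were used as a 1:1 mix of a DsRed strain carrying the gene and a GFP strain lacking it, in LB with a subinhibitory antibiotic dose set each day. At 5 µL/well they were placed onto 150 μM compound (1.5% DMSO) in 1536-well plates, one replicate, and kept unshaken for 20 h at 37 °C, 90% humidity. After DsRed (540/590) and GFP (485/520) reads scaled per plate to single-strain control medians, plates with high untreated ratios and rows with DsRed/GFP >10 were excluded.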
# [2] = tested on: Staphylococcus aureus MW2 (mecA+); experiment: normalized DsRed fluorescence (growth of mecA+ strain) (fraction of control range); higher = more growth of mecA+ strain; conditions: compound concentration: 150 uM; cefoxitin: subinhibitory; fluorescent label: DsRed
# Outline: as §1
SMILES,normalized GFP fluorescence [1],normalized DsRed fluorescence [2]
CC(=O)N(CC(O)CO)c1c(I)c(C(=O)NCCO)c(I)c(C(=O)NCC(O)CO)c1I (stereo unspecified),0.914,0.86
CN1C(C(=O)Nc2ccccn2)=C(O)c2sccc2S1(=O)=O,0.0134,0.778
Cn1nnc2c(C(N)=O)ncn2c1=O [Temozolomide],0.456,1.11
CC1=NN(c2ccc(C)c(C)c2)C(=O)/C1=N\Nc1cccc(-c2cccc(C(=O)O)c2)c1O,-0.0259,0.021
Nc1ccc(S(=O)(=O)c2ccc(N)cc2)cc1,0.296,0.89
CC(N/C(=N\C#N)Nc1ccncc1)C(C)(C)C (stereo unspecified),0.124,1.44
CN/C(=N\CCSCc1nc[nH]c1C)NC#N,0.567,1.05
NS(=O)(=O)c1cc(C(=O)O)c(NCc2ccco2)cc1Cl,0.306,0.841
CC(NCCc1ccc(O)cc1)C(O)c1ccc(O)cc1 (stereo unspecified),0.828,0.736
CCOC(=O)[C@H](CCc1ccccc1)N[C@@H](C)C(=O)N1[C@H](C(=O)O)C[C@H]2CCCC[C@@H]21,0.598,0.51
CNC[C@@H](O)c1ccc(O)c(O)c1 [L-Adrenaline (Epinephrine)],0.385,0.715
O=C1C(CC[S+]([O-])c2ccccc2)C(=O)N(c2ccccc2)N1c1ccccc1 (stereo unspecified),0.525,0.445
CN(C(=O)C(Cl)Cl)c1ccc(OC(=O)c2ccco2)cc1,0.156,0.938
O=C(O)CCNC(=O)c1ccc(/N=N/c2ccc(O)c(C(=O)O)c2)cc1,0.565,0.891
NNc1nncc2ccccc12,0.383,0.694
CC(C)C[C@H](NC(=O)[C@H](CCc1ccccc1)NC(=O)CN1CCOCC1)C(=O)N[C@@H](Cc1ccccc1)C(=O)N[C@@H](CC(C)C)C(=O)[C@@]1(C)CO1 [Carfilzomib (PR-171)],0.271,1.11
O.O.O.O.O.O.O.O.O.O.O.O.O.O.O.O.O.O.O.O.O=S(=O)([O][Al])OC[C@H]1O[C@@](COS(=O)(=O)[O][Al])(O[C@H]2O[C@H](COS(=O)(=O)[O][Al])[C@@H](OS(=O)(=O)[O][Al])[C@H](OS(=O)(=O)[O][Al])[C@H]2OS(=O)(=O)[O][Al])[C@@H](OS(=O)(=O)[O][Al])[C@@H]1OS(=O)(=O)[O][Al].[Al],0.405,0.842

SMILES,normalized GFP fluorescence [1],normalized DsRed fluorescence [2]
C[N+]1(C)[C@@H]2C[C@@H](OC(=O)C(O)(c3cccs3)c3cccs3)C[C@H]1[C@@H]1O[C@@H]12 [Tiotropium Bromide hydrate],0.394,0.674
CC(C)Cn1cnc2c(N)nc3ccccc3c21,0.18,1.09
CCCCCC(=O)O[C@]1(C(C)=O)CC[C@H]2[C@@H]3CCC4=CC(=O)CC[C@]4(C)[C@H]3CC[C@@]21C,0.34,0.39
C[C@@H]1C[C@H]2[C@@H]3C[C@H](F)C4=CC(=O)C=C[C@]4(C)[C@@]3(F)[C@@H](O)C[C@]2(C)[C@@]1(O)C(=O)CO,0.766,0.847
CS(=O)(=O)c1ccc([C@@H](O)[C@@H](CO)NC(=O)C(Cl)Cl)cc1,0.776,0.661
C[C@]12CC[C@@H]3c4ccc(O)cc4C[C@@H](CCCCCCCCC[S+]([O-])CCCC(F)(F)C(F)(F)F)[C@H]3[C@@H]1CC[C@@H]2O (stereo partly specified),0.185,0.667
O=c1[nH]c(=O)n([C@H]2C[C@H](O)[C@@H](CO)O2)cc1I [Idoxuridin],0.512,0.959
O=C1C(O)=C([C@H]2CC[C@H](c3ccc(Cl)cc3)CC2)C(=O)c2ccccc21 [Atovaquone (Atavaquone)],0.714,0.498
CNS(=O)(=O)CCc1ccc2[nH]cc(C3CCN(C)CC3)c2c1 [Naratriptan HCl],0.395,0.662
N#CC[C@H](C1CCCC1)n1cc(-c2ncnc3[nH]ccc23)cn1,0.187,0.956
CC[C@H](C)C(=O)O[C@H]1C[C@@H](C)C=C2C=C[C@H](C)[C@H](CC[C@@H]3C[C@@H](O)CC(=O)O3)[C@H]21,0.345,0.697
CNC[C@H](O)[C@@H](O)[C@H](O)[C@H](O)CO [Meglumine],0.21,0.823
NCCNCCNCCN,0.763,0.66
CCc1cn([C@H]2C[C@H](O)[C@@H](CO)O2)c(=O)[nH]c1=O,0.343,0.714
CNCC[C@H](Oc1cccc2ccccc12)c1cccs1,-0.0294,0.838
CO[C@H]1C[C@@H]2CC[C@@H](C)[C@@](O)(O2)C(=O)C(=O)N2CCCC[C@H]2C(=O)O[C@H]([C@H](C)C[C@@H]2CC[C@@H](OCCO)[C@H](OC)C2)CC(=O)[C@H](C)/C=C(\C)[C@@H](O)[C@@H](OC)C(=O)[C@H](C)C[C@H](C)/C=C/C=C/C=C/1C [Everolimus (RAD001)],-0.00462,1.72
